Measurements: the supplement of paper PMC10849652
The full data set covers some 7,900 targets. This sample favours those with a hit. About 0.6% of all pairs of compound and target were hits.

What follows are targets tested with CC(C)N(C[C@H]1O[C@@H](n2cnc3c(N)ncnc32)[C@H](O)[C@@H]1O)[C@H]1C[C@@H](CCc2nc3cc(C(C)(C)C)ccc3[nH]2)C1 [pinometostat] (assay: log2 fold change, soluble protein after heating vs DMSO (PISA); higher = thermal stabilisation; K562 cells, 10 uM, 30 min; active = over 0.2 and 3.5 SD of the protein, either way, in both replicates (recomputed)).
Outline: (§1)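 Thermal stability values are relative to control samples and come from duplicates. They are expressed as log2 fold changes. For measurement, K562 cells (2×10^6 cells/mL) received 10 μM compound for 30 min, and aliquots were heated for 3 min over 48°C-58°C, pooled, and extracted at 4°C in PBS with 0.5% NP-40. Soluble protein, the supernatant after 21,000xg for 90 min, was quantified by TMTpro 16plex LC-MS/MS with equalised channel sums.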

Chain of UniProt Q9Y5K5 (Q9Y5K5 whole entry, looked up): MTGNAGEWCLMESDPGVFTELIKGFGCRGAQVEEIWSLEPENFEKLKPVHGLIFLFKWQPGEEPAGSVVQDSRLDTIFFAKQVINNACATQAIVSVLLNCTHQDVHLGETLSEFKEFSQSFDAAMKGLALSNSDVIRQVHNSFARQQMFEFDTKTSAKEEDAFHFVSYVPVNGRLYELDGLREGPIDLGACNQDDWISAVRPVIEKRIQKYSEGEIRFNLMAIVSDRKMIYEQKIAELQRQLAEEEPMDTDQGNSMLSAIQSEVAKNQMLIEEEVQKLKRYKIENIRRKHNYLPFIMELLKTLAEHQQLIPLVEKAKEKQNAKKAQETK
Chain of UniProt Q9H267 (Q9H267 whole entry, looked up): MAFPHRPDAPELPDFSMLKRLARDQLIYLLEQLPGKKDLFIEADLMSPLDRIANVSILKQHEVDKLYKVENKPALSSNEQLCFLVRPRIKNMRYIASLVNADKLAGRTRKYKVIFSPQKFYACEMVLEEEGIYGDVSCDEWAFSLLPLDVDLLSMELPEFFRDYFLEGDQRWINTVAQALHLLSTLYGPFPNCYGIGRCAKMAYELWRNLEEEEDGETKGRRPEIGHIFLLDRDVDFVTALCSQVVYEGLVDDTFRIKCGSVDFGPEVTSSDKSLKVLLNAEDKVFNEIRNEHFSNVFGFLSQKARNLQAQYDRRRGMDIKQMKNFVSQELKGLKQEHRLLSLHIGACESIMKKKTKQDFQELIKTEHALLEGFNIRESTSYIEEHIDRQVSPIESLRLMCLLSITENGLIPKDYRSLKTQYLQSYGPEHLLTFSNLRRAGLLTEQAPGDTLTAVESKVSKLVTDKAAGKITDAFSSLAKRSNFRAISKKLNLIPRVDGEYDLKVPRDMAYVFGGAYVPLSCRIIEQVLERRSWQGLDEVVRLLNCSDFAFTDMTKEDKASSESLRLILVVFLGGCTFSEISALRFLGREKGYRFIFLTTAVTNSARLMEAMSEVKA
Chain of UniProt Q5U3C3 (Q5U3C3 whole entry, looked up): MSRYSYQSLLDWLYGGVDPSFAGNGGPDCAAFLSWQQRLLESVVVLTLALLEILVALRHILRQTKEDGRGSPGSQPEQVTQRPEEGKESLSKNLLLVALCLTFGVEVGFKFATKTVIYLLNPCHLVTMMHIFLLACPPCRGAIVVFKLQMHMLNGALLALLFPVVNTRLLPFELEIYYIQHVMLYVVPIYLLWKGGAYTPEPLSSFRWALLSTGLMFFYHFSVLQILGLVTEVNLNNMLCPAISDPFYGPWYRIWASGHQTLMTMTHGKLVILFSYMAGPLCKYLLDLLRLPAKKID
Chain of UniProt Q92890 (Q92890 whole entry, looked up): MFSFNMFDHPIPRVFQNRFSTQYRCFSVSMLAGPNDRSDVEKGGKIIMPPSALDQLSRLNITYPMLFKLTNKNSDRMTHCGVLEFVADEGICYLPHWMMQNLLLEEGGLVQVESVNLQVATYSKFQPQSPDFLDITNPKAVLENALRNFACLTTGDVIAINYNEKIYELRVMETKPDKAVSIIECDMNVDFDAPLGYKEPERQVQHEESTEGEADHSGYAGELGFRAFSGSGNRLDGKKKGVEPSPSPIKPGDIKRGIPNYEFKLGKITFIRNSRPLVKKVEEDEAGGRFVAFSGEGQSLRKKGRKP
Chain of UniProt Q9BQB6 (Q9BQB6 whole entry, looked up): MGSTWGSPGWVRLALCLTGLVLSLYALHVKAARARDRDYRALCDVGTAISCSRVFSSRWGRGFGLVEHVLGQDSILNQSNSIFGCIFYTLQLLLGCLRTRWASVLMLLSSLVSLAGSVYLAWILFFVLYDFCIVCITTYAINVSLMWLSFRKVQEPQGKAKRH
Chain of UniProt Q7Z3V4 (Q7Z3V4 whole entry, looked up): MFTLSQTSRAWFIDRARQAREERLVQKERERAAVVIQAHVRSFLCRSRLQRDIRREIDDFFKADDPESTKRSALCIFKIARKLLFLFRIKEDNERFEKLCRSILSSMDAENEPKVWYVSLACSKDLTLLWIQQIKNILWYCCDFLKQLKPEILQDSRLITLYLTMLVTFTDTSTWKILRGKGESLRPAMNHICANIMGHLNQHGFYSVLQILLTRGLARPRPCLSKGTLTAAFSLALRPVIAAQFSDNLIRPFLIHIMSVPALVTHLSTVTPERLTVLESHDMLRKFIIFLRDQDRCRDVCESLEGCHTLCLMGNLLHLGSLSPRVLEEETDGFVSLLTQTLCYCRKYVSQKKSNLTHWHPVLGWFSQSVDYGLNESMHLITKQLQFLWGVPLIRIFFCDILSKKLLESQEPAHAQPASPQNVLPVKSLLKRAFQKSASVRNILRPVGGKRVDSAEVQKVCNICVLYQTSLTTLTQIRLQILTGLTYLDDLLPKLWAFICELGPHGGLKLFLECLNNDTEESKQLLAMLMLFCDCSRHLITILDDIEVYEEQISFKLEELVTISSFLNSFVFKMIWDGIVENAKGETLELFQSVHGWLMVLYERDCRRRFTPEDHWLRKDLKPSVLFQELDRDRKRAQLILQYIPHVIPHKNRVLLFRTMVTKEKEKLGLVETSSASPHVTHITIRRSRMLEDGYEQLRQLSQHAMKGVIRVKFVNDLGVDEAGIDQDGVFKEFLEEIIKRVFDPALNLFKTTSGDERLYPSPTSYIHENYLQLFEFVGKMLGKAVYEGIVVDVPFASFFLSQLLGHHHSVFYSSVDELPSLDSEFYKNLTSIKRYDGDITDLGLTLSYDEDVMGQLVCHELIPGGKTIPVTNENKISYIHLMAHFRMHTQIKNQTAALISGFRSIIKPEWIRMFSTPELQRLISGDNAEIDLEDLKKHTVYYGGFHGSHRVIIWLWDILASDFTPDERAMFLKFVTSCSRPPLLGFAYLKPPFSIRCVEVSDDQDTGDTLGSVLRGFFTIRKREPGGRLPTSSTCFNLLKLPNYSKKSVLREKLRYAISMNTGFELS
Chain of UniProt Q96DX7 (Q96DX7 whole entry, looked up): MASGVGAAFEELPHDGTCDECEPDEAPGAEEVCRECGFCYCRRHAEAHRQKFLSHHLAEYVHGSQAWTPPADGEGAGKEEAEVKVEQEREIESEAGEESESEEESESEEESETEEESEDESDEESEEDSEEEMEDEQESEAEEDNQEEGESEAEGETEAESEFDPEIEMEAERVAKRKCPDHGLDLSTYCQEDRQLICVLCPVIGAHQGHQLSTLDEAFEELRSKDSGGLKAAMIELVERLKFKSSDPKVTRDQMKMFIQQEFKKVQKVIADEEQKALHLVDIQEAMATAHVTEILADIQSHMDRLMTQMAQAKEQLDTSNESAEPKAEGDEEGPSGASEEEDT
Chain of UniProt Q8IWA0 (Q8IWA0 whole entry, looked up): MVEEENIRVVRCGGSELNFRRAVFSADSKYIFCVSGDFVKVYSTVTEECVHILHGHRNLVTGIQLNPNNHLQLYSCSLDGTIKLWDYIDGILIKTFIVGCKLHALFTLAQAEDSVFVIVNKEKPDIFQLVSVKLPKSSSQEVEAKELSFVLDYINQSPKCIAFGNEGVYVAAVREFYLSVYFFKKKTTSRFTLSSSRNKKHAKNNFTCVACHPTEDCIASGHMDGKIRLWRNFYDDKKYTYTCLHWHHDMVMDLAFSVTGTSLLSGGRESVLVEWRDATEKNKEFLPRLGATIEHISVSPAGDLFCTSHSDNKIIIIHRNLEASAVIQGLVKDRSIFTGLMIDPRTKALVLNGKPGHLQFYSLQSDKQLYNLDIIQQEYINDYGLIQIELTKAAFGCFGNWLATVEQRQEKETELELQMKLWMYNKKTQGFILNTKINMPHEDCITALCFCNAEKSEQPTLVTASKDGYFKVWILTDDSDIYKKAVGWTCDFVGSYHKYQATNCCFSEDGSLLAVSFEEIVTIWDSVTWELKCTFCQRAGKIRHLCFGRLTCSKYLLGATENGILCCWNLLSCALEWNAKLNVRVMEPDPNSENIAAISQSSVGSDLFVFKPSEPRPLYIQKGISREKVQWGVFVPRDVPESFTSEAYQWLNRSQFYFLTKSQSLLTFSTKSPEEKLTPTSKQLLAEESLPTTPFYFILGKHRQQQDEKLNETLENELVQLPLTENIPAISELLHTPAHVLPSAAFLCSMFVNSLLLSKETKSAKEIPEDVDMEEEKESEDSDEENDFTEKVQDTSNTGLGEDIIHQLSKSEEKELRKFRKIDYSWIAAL
Chain of UniProt Q8NCE0 (Q8NCE0 whole entry, looked up): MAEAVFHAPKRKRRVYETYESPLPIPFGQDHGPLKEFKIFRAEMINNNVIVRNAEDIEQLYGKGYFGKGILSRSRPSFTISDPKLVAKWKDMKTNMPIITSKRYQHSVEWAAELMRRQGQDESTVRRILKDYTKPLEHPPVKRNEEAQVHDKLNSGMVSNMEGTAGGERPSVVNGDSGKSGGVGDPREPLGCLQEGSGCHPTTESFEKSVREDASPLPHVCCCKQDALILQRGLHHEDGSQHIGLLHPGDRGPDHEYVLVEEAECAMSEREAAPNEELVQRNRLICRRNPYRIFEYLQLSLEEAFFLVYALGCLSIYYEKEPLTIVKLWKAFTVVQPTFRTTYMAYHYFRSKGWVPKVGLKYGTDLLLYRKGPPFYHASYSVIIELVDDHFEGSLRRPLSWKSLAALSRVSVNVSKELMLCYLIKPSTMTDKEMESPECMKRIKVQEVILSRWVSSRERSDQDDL
Chain of UniProt Q9UBK9 (Q9UBK9 whole entry, looked up): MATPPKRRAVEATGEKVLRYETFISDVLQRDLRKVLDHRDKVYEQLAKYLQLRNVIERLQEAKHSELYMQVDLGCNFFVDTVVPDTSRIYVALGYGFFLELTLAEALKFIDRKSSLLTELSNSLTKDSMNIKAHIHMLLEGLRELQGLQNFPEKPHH
Chain of UniProt Q9Y5Z9 (Q9Y5Z9 whole entry, looked up): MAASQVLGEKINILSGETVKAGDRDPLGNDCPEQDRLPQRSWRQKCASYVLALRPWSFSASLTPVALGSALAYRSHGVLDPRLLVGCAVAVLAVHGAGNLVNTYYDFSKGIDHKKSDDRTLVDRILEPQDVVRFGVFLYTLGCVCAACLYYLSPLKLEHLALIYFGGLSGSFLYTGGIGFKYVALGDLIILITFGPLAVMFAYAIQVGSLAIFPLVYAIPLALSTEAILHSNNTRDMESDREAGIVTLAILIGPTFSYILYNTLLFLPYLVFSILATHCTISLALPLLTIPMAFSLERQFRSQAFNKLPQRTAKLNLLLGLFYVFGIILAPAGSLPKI

Target | log2 fold change
UXT isoform 2 (UniProt Q9UBK9) | -0.141 (inactive)
TMEM128 (UniProt Q5BJH2) | 0.122 (inactive)
VWA3B isoform 6 (UniProt Q502W6) | 0.079 (inactive)
TMEM164 (UniProt Q5U3C3) | -0.073 (inactive)
TXN2 (UniProt Q99757) | -0.048 (inactive)
WDR37 isoform 2 (UniProt Q9Y2I8) | -0.029 (inactive)
UBA52 (UniProt P62987) | 0.358 (inactive)
U2AF1L5 (UniProt P0DN76) | 0.014 (inactive)
TRIM44 (UniProt Q96DX7) | -0.01 (inactive)
USP15 (UniProt Q9Y4E8) | 0.012 (inactive)
UTP3 (UniProt Q9NQZ2) | 0.159 (inactive)
TTC33 (UniProt Q6PID6) | 0.111 (inactive)
WDR75 (UniProt Q8IWA0) | 0.197 (inactive)
UFD1 isoform 1 (UniProt Q92890) | -0.04 (inactive)
TXNL4B (UniProt Q9NX01) | -0.053 (inactive)
TMEM189-UBE2V1 (UniProt I3L0A0) | -0.046 (inactive)
WARS1 (UniProt G3V277) | 0.114 (inactive)
UNC119B (UniProt A6NIH7) | 0.126 (inactive)

Target | log2 fold change
TSEN2 (UniProt Q8NCE0) | 0.004 (inactive)
UCHL5 isoform 3 (UniProt Q9Y5K5) | -0.044 (inactive)
TMEM184C (UniProt Q9NVA4) | -0.021 (inactive)
TMEM106B (UniProt Q9NUM4) | 0.085 (inactive)
UBIAD1 (UniProt Q9Y5Z9) | -0.104 (inactive)
UBE4A isoform 2 (UniProt Q14139) | 0.093 (inactive)
UCHL5 (UniProt Q9Y5K5) | -0.004 (inactive)
VPS33B (UniProt Q9H267) | 0.156 (inactive)
VPS33A (UniProt Q96AX1) | 0.099 (inactive)
VPS18 (UniProt Q9P253) | 0.055 (inactive)
VKORC1 (UniProt Q9BQB6) | 0.092 (inactive)
TNFRSF8 (UniProt P28908) | -0.01 (inactive)
TXNRD1 (UniProt Q16881) | -0.042 (inactive)
WDCP (UniProt Q9H6R7) | 0.076 (inactive)
TSC2 (UniProt P49815) | 0.085 (inactive)
TNPO3 (UniProt Q9Y5L0) | 0.006 (inactive)
UBE3B (UniProt Q7Z3V4) | 0.239 (inactive)
TMEM179B (UniProt Q7Z7N9) | -0.024 (inactive)

The targets below were run with CC1=C(C(CC(=O)N1)C2=CC=C(C=C2)C(F)(F)F)C(=O)NC3=C(C=C4C(=C3)C=NN4)F in the same assay as above.
Outline: as §1

Target | log2 fold change
UXT isoform 2 (UniProt Q9UBK9) | -0.016 (inactive)
TMEM128 (UniProt Q5BJH2) | 0.001 (inactive)
VWA3B isoform 6 (UniProt Q502W6) | 0.257 (inactive)
TMEM164 (UniProt Q5U3C3) | -0.08 (inactive)
TXN2 (UniProt Q99757) | 0.086 (inactive)
WDR37 isoform 2 (UniProt Q9Y2I8) | -0.015 (inactive)
U2AF1L5 (UniProt P0DN76) | -0.209 (inactive)
TRIM44 (UniProt Q96DX7) | -0.007 (inactive)
USP15 (UniProt Q9Y4E8) | 0 (inactive)
WDR75 (UniProt Q8IWA0) | 0.058 (inactive)
UFD1 isoform 1 (UniProt Q92890) | -0.016 (inactive)
TXNL4B (UniProt Q9NX01) | 0.026 (inactive)
TMEM189-UBE2V1 (UniProt I3L0A0) | 0.03 (inactive)
WARS1 (UniProt G3V277) | 0.091 (inactive)
UNC119B (UniProt A6NIH7) | -0.048 (inactive)
TSEN2 (UniProt Q8NCE0) | 0.055 (inactive)

Target | log2 fold change
UCHL5 isoform 3 (UniProt Q9Y5K5) | 0.068 (inactive)
TMEM184C (UniProt Q9NVA4) | 0.081 (inactive)
TMEM106B (UniProt Q9NUM4) | 0.026 (inactive)
UBIAD1 (UniProt Q9Y5Z9) | -0.04 (inactive)
UBE4A isoform 2 (UniProt Q14139) | 0.098 (inactive)
UCHL5 (UniProt Q9Y5K5) | -0.004 (inactive)
VPS33B (UniProt Q9H267) | 0 (inactive)
VPS33A (UniProt Q96AX1) | 0.035 (inactive)
VPS18 (UniProt Q9P253) | -0.019 (inactive)
VKORC1 (UniProt Q9BQB6) | 0.007 (inactive)
TNFRSF8 (UniProt P28908) | 0.003 (inactive)
TXNRD1 (UniProt Q16881) | -0.011 (inactive)
WDCP (UniProt Q9H6R7) | 0.055 (inactive)
TNPO3 (UniProt Q9Y5L0) | 0.036 (inactive)
UBE3B (UniProt Q7Z3V4) | -0.102 (inactive)
TMEM179B (UniProt Q7Z7N9) | 0.017 (inactive)
